Reference: PubChem BioAssay (Tox21)
Values joined by “and” are separate entries in the source; they are usually repeats but may differ in a detail not shown here. Equal entries are not always repeated. Inconclusive results are not listed. Entries that show only a call come without a potency. Where a structure was tested more than once in an assay, its records may differ in their call. Active and inactive are the calls of the source. Unless noted, calls come from the whole dose curve; as a rule, active = well fitted curve in the direction sought with a large enough effect in the repeat runs; inconclusive = weak or mixed curves; inactive = no such curve, though single readings can be large; an effect the other way counts as inactive or inconclusive.

Key:
[1] = qHTS assay to identify aromatase inhibitors - cell viability counter screen (AID 743084);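 note: cells stimulated with testosterone during compound exposure; nearly all actives have a fitted effect of over 55% in size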; note: potency is the fitted concentration of half-maximal effect
[2] = target: Aryl hydrocarbon receptor (Homo sapiens) (UniProt P35869); assay: qHTS assay to identify small molecule that activate the aryl hydrocarbon receptor (AhR) signaling pathway (AID 743085); note: nearly all actives have a fitted effect of over 15% in size; note: potency is the fitted concentration of half-maximal effect;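 for activation: HG2L7.5c1 human HepG2 liver cells with stably integrated DRE-driven firefly reporter; series mostly up to about 70 µM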
Chain of Aryl hydrocarbon receptor (Homo sapiens) (P35869 whole entry, looked up): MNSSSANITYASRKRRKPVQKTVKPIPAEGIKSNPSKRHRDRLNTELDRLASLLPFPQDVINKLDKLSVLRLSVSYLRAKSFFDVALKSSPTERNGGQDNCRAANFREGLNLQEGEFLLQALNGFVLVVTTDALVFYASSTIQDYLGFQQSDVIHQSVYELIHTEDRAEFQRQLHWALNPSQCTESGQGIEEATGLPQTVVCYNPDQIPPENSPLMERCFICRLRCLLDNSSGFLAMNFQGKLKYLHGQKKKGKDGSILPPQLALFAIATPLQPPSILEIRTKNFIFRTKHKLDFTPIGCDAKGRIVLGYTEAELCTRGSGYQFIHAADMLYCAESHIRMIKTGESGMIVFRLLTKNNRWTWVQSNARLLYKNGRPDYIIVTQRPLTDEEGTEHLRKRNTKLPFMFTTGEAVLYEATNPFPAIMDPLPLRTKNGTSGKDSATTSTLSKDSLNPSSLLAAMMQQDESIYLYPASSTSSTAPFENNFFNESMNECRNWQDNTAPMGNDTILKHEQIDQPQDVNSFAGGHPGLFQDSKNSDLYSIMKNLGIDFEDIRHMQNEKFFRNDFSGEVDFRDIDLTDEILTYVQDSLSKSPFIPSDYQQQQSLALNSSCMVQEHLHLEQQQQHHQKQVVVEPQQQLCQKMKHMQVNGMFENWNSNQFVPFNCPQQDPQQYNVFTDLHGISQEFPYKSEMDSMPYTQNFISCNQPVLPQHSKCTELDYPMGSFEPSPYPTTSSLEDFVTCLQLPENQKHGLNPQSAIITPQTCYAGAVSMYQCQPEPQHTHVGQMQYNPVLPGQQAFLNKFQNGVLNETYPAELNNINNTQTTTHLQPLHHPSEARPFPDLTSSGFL
Outline: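 Stably transfected human liver carcinoma cells (HG2L7.5c1; 20 DRE-firefly luciferase) were incubated 5 h, dosed, and kept 24 h at 37C. Agonism was scored from increased luciferase luminescence.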

[3] = qHTS assay to identify small molecule that activate the aryl hydrocarbon receptor (AhR) signaling pathway - cell viability counter screen (AID 743086); note: nearly all actives have a fitted effect of over 45% in size; note: potency is the fitted concentration of half-maximal effect
Outline: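 HepG2-AhR-luc (HG2L7.5c1) cells, 4000/well, were preincubated 5 h at 37C, exposed to compound in qHTS format for 24 hr at 37C, then given CellTiter-Fluor for 30 min; viability was read as fluorescence in the reporter wells.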

[4] = target: Peroxisome proliferator-activated receptor gamma (Homo sapiens) (UniProt P37231); assay: qHTS assay to identify small molecule agonists of the peroxisome proliferator-activated receptor gamma (PPARg) signaling pathway (AID 743094; active = well fitted activation curve with a large enough effect in the signal ratio in the repeat runs, not every such curve was filed as active; the % refers to the signal ratio)
Chain of Peroxisome proliferator-activated receptor gamma (Homo sapiens) (P37231 whole entry, looked up): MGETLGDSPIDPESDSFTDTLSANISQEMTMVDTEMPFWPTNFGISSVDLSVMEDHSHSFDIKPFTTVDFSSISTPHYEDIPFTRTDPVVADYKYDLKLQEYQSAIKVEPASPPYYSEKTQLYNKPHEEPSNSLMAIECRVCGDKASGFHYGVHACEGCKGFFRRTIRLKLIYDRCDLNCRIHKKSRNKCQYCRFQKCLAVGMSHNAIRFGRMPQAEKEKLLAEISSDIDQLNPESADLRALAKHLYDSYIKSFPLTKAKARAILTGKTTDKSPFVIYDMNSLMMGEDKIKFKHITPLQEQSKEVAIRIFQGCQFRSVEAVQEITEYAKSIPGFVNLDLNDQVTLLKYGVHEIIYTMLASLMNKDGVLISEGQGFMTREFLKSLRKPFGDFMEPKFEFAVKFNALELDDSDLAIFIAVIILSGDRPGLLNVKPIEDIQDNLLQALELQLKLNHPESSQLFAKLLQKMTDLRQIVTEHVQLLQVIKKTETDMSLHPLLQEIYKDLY
Outline: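 Cells from the PPARg UAS-bla HEK293H line are plated and incubated 5 h at 37C. Compounds in DMSO are pinned in and left 17 h at 37C. LiveBLAzer B/G substrate is then added for 1 h at room temperature before fluorescence is measured.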

[5] = target: Peroxisome proliferator-activated receptor gamma (Homo sapiens) (UniProt P37231); assay: qHTS assay to identify small molecule antagonists of the peroxisome proliferator-activated receptor gamma (PPARg) signaling pathway (AID 743191; calls by dose curve; note: series mostly up to about 63 µM; nearly all actives have a fitted effect of over 30% in size)
Outline: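 GeneBLAzer PPARg UAS-bla HEK293H cells carrying a UAS-driven beta-lactamase reporter were plated at 3000 cells/well, preincubated 5 h at 37C, then given compound for 17 h at 37C; LiveBLAzer B/G FRET substrate was read after 1 h at room temperature.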

[6] = qHTS assay to identify small molecule antagonists of the peroxisome proliferator-activated receptor gamma (PPARg) signaling pathway - cell viability counter screen (AID 743194); note: nearly all actives have a fitted effect of over 55% in size
Outline: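 PPARg-UAS-bla HEK293H cells were plated, rested 5 h at 37 C, then treated with compounds plus rosiglitazone (50 nM final) for 17 h at 37 C; viability was then read by CellTiter-Glo luminescence after 30 min at room temperature.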

[7] = qHTS assay for small molecule agonists of the antioxidant response element (ARE) signaling pathway - cell viability counter screen (AID 743203; calls by dose curve; note: nearly all actives have a fitted effect of over 55% in size)
Outline: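 Cytotoxicity was tested in parallel with the ARE reporter screen. ARE-bla HepG2 cells were exposed to compounds for 16 hrs, and viability was taken from CellTiter-Glo luminescence.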

[8] = qHTS assay for small molecule activators of the heat shock response signaling pathway - cell viability counter screen (AID 743209); note: nearly all actives have a fitted effect of over 50% in size
Outline: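 Cytotoxicity counter screen run in parallel with the HSE beta-lactamase reporter, using the same wells. HeLa HSE-bla cells received compound for 5 h at 37 C; ATP-based CellTiter-Glo luminescence was measured after 30 min at room temperature.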

[9] = qHTS assay for small molecule activators of the heat shock response signaling pathway (AID 743210; active = well fitted activation curve with a large enough effect in the signal ratio in the repeat runs, with a control signal flat, not every such curve was filed as active; the % refers to the signal ratio;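 note: HeLa cells with beta-lactamase reporter driven by heat shock elements; series mostly up to about 63 µM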)
Outline: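 Activation of heat shock element-controlled beta-lactamase expression is measured in HeLa cells by LiveBLAzer FRET fluorescence, with compound exposure lasting 5 h at 37 C and substrate loading 2.5 h at room temperature.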

[10] = target: Peroxisome proliferator-activated receptor delta (Homo sapiens) (UniProt Q03181); assay: qHTS assay to identify small molecule agonists of the peroxisome proliferator-activated receptor delta (PPARd) signaling pathway (AID 743212; calls by dose curve)
Chain of Peroxisome proliferator-activated receptor delta (Homo sapiens) (Q03181 whole entry, looked up): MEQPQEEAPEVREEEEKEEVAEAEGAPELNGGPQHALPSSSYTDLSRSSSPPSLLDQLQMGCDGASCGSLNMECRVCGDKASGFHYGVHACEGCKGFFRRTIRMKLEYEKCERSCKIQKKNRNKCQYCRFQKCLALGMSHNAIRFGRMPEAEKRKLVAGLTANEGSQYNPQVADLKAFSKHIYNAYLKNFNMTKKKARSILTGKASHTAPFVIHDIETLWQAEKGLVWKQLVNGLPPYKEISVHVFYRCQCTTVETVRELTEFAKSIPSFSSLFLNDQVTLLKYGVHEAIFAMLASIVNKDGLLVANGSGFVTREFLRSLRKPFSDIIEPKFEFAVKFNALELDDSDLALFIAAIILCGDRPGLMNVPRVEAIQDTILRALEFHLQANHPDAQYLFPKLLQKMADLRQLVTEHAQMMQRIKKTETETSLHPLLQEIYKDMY
Outline: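 Cells expressing a UAS-driven beta-lactamase reporter (PPARd-bla HEK293H) were given test compounds after a 5 h settle and kept at 37 C. Reporter activity was then measured as FRET fluorescence using LiveBLAzer B/G substrate.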

[11] = qHTS assay to identify small molecule antagonists of the peroxisome proliferator-activated receptor delta (PPARd) signaling pathway - cell viability counter screen (AID 743213); note: nearly all actives have a fitted effect of over 50% in size
Outline: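 In this counter screen, HEK293H cells carrying a UAS-beta-lactamase reporter are co-treated with test compounds and 300 nM L165041 (final) for 17 h at 37 C; cell viability is quantified by CellTiter-Glo luminescence.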

[12] = target: Peroxisome proliferator-activated receptor delta (Homo sapiens) (UniProt Q03181); assay: qHTS assay to identify small molecule antagonists of the peroxisome proliferator-activated receptor delta (PPARd) signaling pathway (AID 743215; active = well fitted inhibition curve with a large enough effect in the signal ratio in the repeat runs, not every such curve was filed as active; the % refers to the signal ratio;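 note: cells stimulated with agonist L165041 at 300 nM final during compound exposure; series mostly up to about 62 µM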)
Outline: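 Cells: HEK293H with a UAS-driven beta-lactamase reporter responsive to PPARd. Compounds were co-added with L165041 (300 nM, final) and incubated 17 h at 37 C before a 2 h room-temperature FRET substrate step and fluorescence reading.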

[13] = qHTS assay for small molecule agonists of the antioxidant response element (ARE) signaling pathway (AID 743202; active = well fitted activation curve with a large enough effect in the signal ratio in the repeat runs, not every such curve was filed as active; the % refers to the signal ratio; note: potency is the fitted concentration of half-maximal effect)
Outline: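 Steps: seed ARE-bla HepG2 cells (2,000/well); incubate 5 h at 37 C; add compounds by pin tool; incubate 16 h at 37 C; add FRET substrate; read fluorescence after 2 h at RT.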

[14] = target: Bile acid receptor (Homo sapiens) (UniProt Q96RI1); assay: qHTS assay to identify small molecule antagonists of the farnesoid-X-receptor (FXR) signaling pathway (AID 743217; active = well fitted inhibition curve with a large enough effect in the signal ratio in the repeat runs, not every such curve was filed as active; the % refers to the signal ratio; note: potency is the fitted concentration of half-maximal effect)
Chain of Bile acid receptor (Homo sapiens) (Q96RI1 whole entry, looked up): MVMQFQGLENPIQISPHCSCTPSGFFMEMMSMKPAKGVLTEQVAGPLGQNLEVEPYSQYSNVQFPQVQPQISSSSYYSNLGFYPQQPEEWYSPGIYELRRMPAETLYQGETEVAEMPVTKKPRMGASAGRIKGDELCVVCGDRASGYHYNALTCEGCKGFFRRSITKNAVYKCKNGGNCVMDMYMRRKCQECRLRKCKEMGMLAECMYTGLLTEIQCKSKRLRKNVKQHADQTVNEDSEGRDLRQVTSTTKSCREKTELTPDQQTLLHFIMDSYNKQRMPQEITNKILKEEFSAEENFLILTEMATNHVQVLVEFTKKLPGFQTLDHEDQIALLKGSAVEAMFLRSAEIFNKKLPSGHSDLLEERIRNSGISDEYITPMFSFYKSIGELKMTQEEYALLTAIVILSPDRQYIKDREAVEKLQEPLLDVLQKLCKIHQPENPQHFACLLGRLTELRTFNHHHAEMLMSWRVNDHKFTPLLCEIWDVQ
Outline: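 Cells carrying a UAS-driven beta-lactamase reporter (GeneBLAzer FXR-UAS-bla HEK 293T) were plated and rested 5 h at 37 °C. Compounds in DMSO were added alongside chenodeoxycholic acid agonist at 50 uM final and left 16 h at 37 °C before FRET substrate readout.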

[15] = target: Bile acid receptor (Homo sapiens) (UniProt Q96RI1); assay: qHTS assay to identify small molecule agonists of the farnesoid-X-receptor (FXR) signaling pathway (AID 743220; active = well fitted activation curve with a large enough effect in the signal ratio in the repeat runs, not every such curve was filed as active; the % refers to the signal ratio)
Outline: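 FXR-UAS-bla HEK 293T cells carrying a UAS-driven beta-lactamase reporter were plated for 5 h at 37C/5% CO2, then exposed to DMSO-dissolved Tox21 10K compounds for 16 h at 37C. A LiveBLAzer B/G FRET substrate was loaded for 2 h at room temperature before fluorescence reading.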

[16] = qHTS assay to identify small molecule antagonists of the farnesoid-X-receptor (FXR) signaling pathway - cell viability counter screen (AID 743221; active = well fitted cell-killing curve with a large enough effect in the repeat runs, not every such curve was filed as active; note: nearly all actives have a fitted effect of over 50% in size)
Outline: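 Here viability was scored by luminescence after CellTiter-Glo addition to wells already read for beta-lactamase. Prior treatment: compound plus CDCA (50 uM final), 16 h, 37 C, HEK 293T FXR-bla cells.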

[17] = target: Vitamin D3 receptor (Homo sapiens) (UniProt P11473); assay: qHTS assay to identify small molecule agonists of the vitamin D receptor (VDR) signaling pathway (AID 743222; calls by dose curve)
Chain of Vitamin D3 receptor (Homo sapiens) (P11473 whole entry, looked up): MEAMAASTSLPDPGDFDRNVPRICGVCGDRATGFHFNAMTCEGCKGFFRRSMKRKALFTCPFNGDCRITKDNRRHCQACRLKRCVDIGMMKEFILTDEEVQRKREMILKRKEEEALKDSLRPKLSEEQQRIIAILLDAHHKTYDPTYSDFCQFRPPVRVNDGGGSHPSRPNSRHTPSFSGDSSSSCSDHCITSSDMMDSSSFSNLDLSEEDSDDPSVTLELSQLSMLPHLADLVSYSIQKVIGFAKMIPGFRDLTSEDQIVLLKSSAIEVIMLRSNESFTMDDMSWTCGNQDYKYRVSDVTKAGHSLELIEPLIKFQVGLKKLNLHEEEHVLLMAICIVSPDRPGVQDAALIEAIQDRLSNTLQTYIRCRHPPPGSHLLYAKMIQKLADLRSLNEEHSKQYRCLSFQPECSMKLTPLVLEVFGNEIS
Outline: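 Cells carrying a VDR-driven beta-lactamase reporter are seeded at 2,000 per well and rested 4 h. Compounds in DMSO are added for 16 h at 37C, and FRET substrate fluorescence is measured after 2 h at room temperature.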

[18] = qHTS assay to identify small molecule agonists of the farnesoid-X-receptor (FXR) signaling pathway - cell viability counter screen (AID 743218); note: nearly all actives have a fitted effect of over 45% in size; note: potency is the fitted concentration of half-maximal effect
Outline: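 Cells were seeded, left 5 h at 37 C and 5% CO2, then dosed with compound in DMSO for 16 h. After the beta-lactamase FRET read, CellTiter-Glo was added and luminescence measured 30 min later.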

[19] = target: Vitamin D3 receptor (Homo sapiens) (UniProt P11473); assay: qHTS assay to identify small molecule antagonists of the vitamin D receptor (VDR) signaling pathway (AID 743223; active = well fitted inhibition curve with a large enough effect in the signal ratio in the repeat runs, not every such curve was filed as active; the % refers to the signal ratio)
Outline: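 Inhibition of agonist-driven VDR signalling is scored in VDR-bla cells: 3 nM final 1alpha,25-dihydroxyvitamin D3 plus compound, 16 h at 37C, then beta-lactamase detection by FRET substrate fluorescence after 2 h.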

[20] = qHTS assay to identify small molecule agonists of the peroxisome proliferator-activated receptor delta (PPARd) signaling pathway - cell viability counter screen (AID 743211); note: nearly all actives have a fitted effect of over 55% in size; note: potency is the fitted concentration of half-maximal effect
Outline: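 In the same wells used for beta-lactamase reporter measurement, cytotoxicity is scored by CellTiter-Glo. HEK293H PPARd-bla cells receive compound for 17 h at 37C following a 5 h settling period.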

Compound | Potency [1] | Potency [2] | Potency [3] | Potency [4] | Potency [5] | Potency [6] | Potency [7] | Potency [8] | Potency [9] | Potency [10] | Potency [11] | Potency [12] | Potency [13] | Potency [14] | Potency [15] | Potency [16] | Potency [17] | Potency [18] | outcome [19] | Potency [20]
CC(=O)c1ccc2c(c1)N(CCCN(C)C)c1ccccc1S2 | inactive | inactive | inactive | inactive | inactive | inactive | inactive | inactive | inactive | inactive | inactive | inactive | – | – | – | – | – | – | – | –
O=S(=O)(Oc1ccc(Cl)cc1)c1ccccc1 | inactive | inactive | inactive | inactive | – | inactive | inactive | inactive | inactive | – | inactive | – | inactive | inactive | inactive | inactive | inactive | – | – | –
CCCCCCCC/C=C\CCCCCCCC(=O)OCC | inactive | inactive | inactive | inactive | inactive | – | inactive | inactive | inactive | inactive | – | – | – | – | – | inactive | – | inactive | inactive | –
COC(=O)c1ccc(I)cc1S(=O)(=O)NC(=O)Nc1nc(C)nc(OC)n1 | inactive | inactive | inactive | inactive | – | inactive | inactive | inactive | inactive | – | inactive | – | inactive | – | – | inactive | inactive | inactive | inactive | inactive
CCCCCCCCCCCC(=O)OC[C@@H](O)[C@H]1OC[C@H](OCCO)[C@H]1OCCO | inactive | inactive | inactive | inactive | inactive | inactive | inactive | inactive | – | inactive | – | – | – | – | – | inactive | inactive | – | – | –
CC(C)=CCC/C(C)=C/CC/C(C)=C/CO | inactive | inactive | inactive | inactive | – | inactive | inactive | – | – | – | inactive | inactive | – | – | – | inactive | – | inactive | inactive | 38.9 µM (active)
COc1cc(Cl)ccc1Oc1ccc(Cl)cc1Cl | inactive | inactive | inactive | inactive | – | inactive | inactive | inactive | inactive | inactive | inactive | inactive | – | inactive | inactive | inactive | – | inactive | inactive | 47.6 µM (active)
Nc1ncn([C@H]2C[C@H](O)[C@@H](CO)O2)c(=O)n1 | inactive | inactive | inactive | inactive | – | inactive | inactive | inactive | – | – | inactive | – | inactive | 10.6 µM (active) | inactive | inactive | inactive | inactive | inactive | inactive
CCCCCCCN | inactive | inactive | inactive | inactive | – | inactive | inactive | inactive | – | inactive | inactive | – | – | – | inactive | inactive | – | inactive | – | –
C/C=C/C=C/CO | inactive | inactive | inactive | inactive | – | – | inactive | inactive | inactive | inactive | inactive | inactive | – | inactive | inactive | inactive | – | inactive | – | inactive
CCN(CC)c1ccc2c(-c3ccccc3C(=O)O)c3ccc(=[N+](CC)CC)cc-3oc2c1 | 8.63 µM (active) | inactive | 9.69 µM (active) | inactive | – | inactive | inactive | inactive | inactive | – | inactive | – | – | inactive | – | inactive | inactive | – | – | inactive
CO[C@@H]1[C@H](OC(=O)/C=C/C=C/C=C/C=C/C(=O)O)CC[C@]2(CO2)[C@H]1[C@@]1(C)O[C@@H]1CC=C(C)C | inactive | inactive | inactive | inactive | – | inactive | inactive | inactive | – | inactive | inactive | inactive | – | – | – | – | inactive | 1.95 µM (active) | inactive | –
CCOc1ccc(O)cc1 | inactive | inactive | inactive | – | inactive | inactive | inactive | inactive | inactive | inactive | inactive | – | – | – | – | inactive | inactive | inactive | inactive | inactive
CC(=O)[O][Al][O]C(C)=O | inactive | inactive | inactive | – | – | inactive | inactive | inactive | – | – | inactive | – | inactive | – | – | inactive | – | inactive | – | inactive
O=C1OC(CN2CCOCC2)CN1/N=C/c1ccc([N+](=O)[O-])o1 (centres undefined) | inactive | inactive | inactive | – | – | inactive | inactive | inactive | inactive | inactive | inactive | inactive | 29.8 µM (active) | – | – | inactive | inactive | inactive | – | –
OCc1cc(C(O)CNCCCCCCOCCCCc2ccccc2)ccc1O (centres undefined) | 11.9 µM (active) and 9.44 µM (active) | 26.6 µM (active) and inactive | 26.6 µM (active) and 13.3 µM (active) | – | inactive | inactive | – | inactive | inactive | – | – | inactive | – | – | inactive | inactive | – | – | – | –
O=C(O)c1ccccc1Cl | inactive | inactive | inactive | inactive | – | inactive | inactive | inactive | inactive | inactive | inactive | inactive | – | inactive | inactive | inactive | inactive | – | inactive | inactive
